According to ChEMBL document CHEMBL4513216, “Probing the Open Global Health Chemical Diversity Library for Multistage-Active Starting Points for Next-Generation Antimalarials” (ACS Infect Dis, 2020):
Among all 69,000 compounds or so, about 8,600 (12%) showed an effect of 50% or more. This excerpt belongs to a sample that is enriched for strong results.

system: Plasmodium berghei; assay: Screen against P. berghei liver stage (PbLuc), transformed with Luciferase, at 10uM; format: functional, HepG2; settings: tested at 10 uM

Compound | INHIBITION [%]
Cc1cnn(CC2CCCN2Cc2cc(C)no2)c1 (centres undefined) | 22.265
O=C(O)c1cccnc1CN1CCCC1CCc1ccccc1 (centres undefined) | 51.2
CCC(=O)N1CCC2(COCc3cnc(NCc4ccco4)nc32)C1 (centres undefined) | 6.55
Cc1ccc(CN2CCc3nnc(CN4CCCC4=O)n3CC2)o1 | 3.81
COCCNC(=O)N1CCOCC1c1c(C)nn(C)c1C (centres undefined) | 51
CC(C)(C)n1ncc(NCC(O)c2ccccc2C(F)(F)F)c(Cl)c1=O (centres undefined) | 82.2
Cc1nn(C)c(C)c1C(C)NC(=O)Nc1cccnc1N1CCCC1 (centres undefined) | 11.6
Cc1ccc(CN2CCC[C@@H]3CN(C(=O)c4ccco4)C[C@@H]32)o1 | -2.35
O=C(Nc1ccc2c(c1)C(=O)NC2=O)c1ccc(Cl)s1 | -93.6
O=c1ccc(-c2cccs2)nn1CN1CCOCC1 | -1.33
Cc1ccc2c(c1)C1(CC(=O)Nc3[nH]ncc31)C(=O)N2C (centres undefined) | 21.5
Cc1cc(-c2cnc(N3CCCC(C)C3)nc2-c2cccnc2C)on1 (centres undefined) | 64.3
CCN(c1ccc(C(=O)N2CCC(C)CC2)cc1)S(=O)(=O)CC | 22.9
CCn1ncc(CN2CCN(C(=O)Cn3cc(Br)c(C)n3)CC2)c1C | 34
CCc1nn(C)c(Cl)c1CN1CCC(c2cc(O)nc(C)n2)CC1 | 3.96
O=C(Nc1ccccc1CCO)c1cccc(CN2CC[C@H](O)C2)c1 | 23.9
c1cncc(CN2CCc3ncnc(C4CC4)c3CC2)c1 | 6.72
CCc1nc(CCNC(=O)Nc2cc(C(N)=O)ccc2OC)cs1 | -10.8
Cc1ccc2cc(C(=O)N3CCN(C(=O)c4ccoc4)CC3)[nH]c2c1 | 24.8
CCN(c1ccc(C(=O)N2CCCC(C)C2)cc1)S(=O)(=O)CC (centres undefined) | 10.1
Cc1nc(C(=O)NCc2ccc(N3CCNC(=O)C3)c(F)c2)cs1 | -11.7
Cc1nc(C2CCCN(C(=O)C3=NN(C(C)C)C(=O)CC3)C2)no1 (centres undefined) | 58.3

Compound | INHIBITION [%]
CC1c2ncc(Cn3cncn3)n2CCN1C(=O)c1ccsc1 (centres undefined) | 52
CCS(=O)(=O)N1CCc2c(cccc2NC(=O)NCCO)C1 | 50.8
CSC(C)C(=O)Nc1ccnn1-c1ccccc1C (centres undefined) | -2.61
CN1CCN(c2ccc(NS(=O)(=O)c3ccc(Cl)s3)cc2C(=O)O)CC1 | -12.6
CC(C)c1ccc(S(=O)(=O)N2CCCC3(CCCN3S(C)(=O)=O)C2)cc1 (centres undefined) | -3.33
Cc1nc(CN(C)C2CCCN(c3cccnn3)C2)nc2ccccc12 (centres undefined) | 47
Cc1ccc(CC(=O)N2CCCC(n3ccnc3C(C)C)C2)cn1 (centres undefined) | -9.19
Cc1nnc([C@]23COC[C@H]2CN(Cc2cccs2)C3)o1 | 27.5
COc1cccc(C(=O)NC(c2ccccn2)C2CCC(CN)CC2)c1 (centres undefined) | 41.2
COc1cccc(OCC2CCCN(C(=O)CCCn3cccn3)C2)c1 (centres undefined) | 16.9
O=C1CN(c2ccc(CNC(=O)NCCO)cc2)CCN1 | 52.5
O=C(NCCC1=CCCCC1)NC1CCCc2c1cnn2CCO (centres undefined) | 62
Cc1ccc(-c2nc(CCNC(=O)NCC(C)(C)C(N)=O)co2)cc1 | 27.6
CC(c1cccc(F)c1)N1CCN(Cc2nccn2C)CC1 (centres undefined) | -39.7
CN(CC(C)(CO)CO)C(=O)Nc1cc(F)cc(F)c1 | 18.9
COC(=O)c1cccn1C1CCN(Cc2cccc(C(N)=O)c2)CC1 | 45.1
Cc1cc(C(F)(F)F)n2nc(C3CCCN3C3CCSCC3)cc2n1 (centres undefined) | 5.535
Cc1cc(C(=O)NCCc2c(C)nn(C)c2C)nc(N2CCCCC2)n1 | -10.5
CC(C)(C)Oc1ccc(CN)c(C(F)(F)F)c1 | 30.8
COc1ccc2c(c1)[nH]c1c(N(C)CC3OCCO3)ncnc12 | -13.6
O=C(c1cnn2c1OCCC2)N1CCC(Cc2ccccc2)CC1 | 13.6
COc1ccc(S(=O)(=O)N2Cc3c(CN(C)C)nn(C)c3C2)cc1 | -6.23

Compound | INHIBITION [%]
CN(Cc1ccco1)C(=O)C1CSCN1C(=O)c1cccs1 (centres undefined) | -31.8
CCN(CC)CCC(=O)N1CCc2c(nc(N(C)C)nc2N(C)C)C1 | 30.1
COc1ccc(C(=O)N2CCOCC(CO)C2)cc1N1CCOCC1 (centres undefined) | 49.9
O=S(=O)(c1ccccc1)N1CCOCC(Cc2cccnc2)C1 (centres undefined) | 9.05
Cc1nn(C)c2ncc(S(=O)(=O)N3CCCC(C(N)=O)C3)cc12 (centres undefined) | 36.5
CC(C)(C)CC(=O)N1C[C@H]2CCN[C@H]2C1 | 46.4
CCNc1ccnc(NC2CCN(S(C)(=O)=O)CC2)n1 | 72.3
CC(=O)N(Cc1ncc(C)o1)C1CCN(CCc2ccncc2)C1 (centres undefined) | 12.7
CC1(C)Oc2ccc(S(=O)(=O)NCCCn3ccnc3)cc2NC1=O | 17.4
O=c1[nH]c(N2CC(O)C2)nc2c1cnn2-c1ccccc1 | 17.1
Cn1ccc2c(C(=O)NCCCN3CCCC3)cccc21 | 55.9
Cc1cc(Cl)c(C)c(S(=O)(=O)N2CCN(Cc3ccccn3)CC2)c1Cl | 18.6
CN(C(=O)OC(C)(C)C)C1CCN(C(=O)c2ccc(Cl)o2)C1 (centres undefined) | -12.3
Cc1ccc(S(=O)(=O)N2CCCC3(CCCN3S(C)(=O)=O)C2)cc1F (centres undefined) | -21.1
CC(=O)N1CCC(n2nccc2-c2cnc(N3CCCC3)nc2)CC1 | 33.7
Cc1ccc(S(=O)(=O)NC(=O)CCOCc2ccccc2)s1 | 36.3
CC(C)(C)OC(=O)N1CCCN1C(=O)c1cccc2cc[nH]c12 | 56.5
CC(C1CCN(Cc2cnn(C)c2C2CC2)CC1)N1CCCC1 (centres undefined) | 40.9
COC(=O)c1cc(OCC2CCC2)cc(C(=O)N[C@@H]2CCCNC2)c1 | 58.4
CC(NC(=O)Nc1cc(F)ccc1N1CCCCC1)c1nncn1C (centres undefined) | 25.7
OCc1csc(N2CCCC(CO)(Cc3cccc(Cl)c3)C2)n1 (centres undefined) | -14.9
CN(CC(=O)N1CCCC1c1cnn(C)c1)Cc1ccccc1 (centres undefined) | -25.8

Compound | INHIBITION [%]
O=C(CC1CCCCC1)NC1CCCc2nc(N3CCOCC3)ncc21 (centres undefined) | 25.6
O=C(NCCc1cccs1)NCC(O)c1cccc(F)c1 (centres undefined) | -54.4
COc1c(C)cnc(CSc2nnc(NC3CC3)s2)c1C | 57.7
CC(C)NC1CCc2c(ccc(=O)n2CCN2CCOCC2)C1 (centres undefined) | 73.2
CCn1ncc2c1C(COC)N(C(=O)Cc1cccs1)CC2 (centres undefined) | 25.8
Cc1noc([C@H]2C[C@@H]3CCN(C(=O)c4cccn4C)C[C@H]3O2)n1 | 25.8
CC(C)=CCC1(C(=O)O)CCCN(c2ccnc(C)n2)C1 (centres undefined) | 47.4
CN(C)CCN1CCOCC2(CCCN(C(=O)c3ccccc3)C2)C1 (centres undefined) | 20.9
Cn1c(CN2CCCC(N3CCNC3=O)C2)cc(=O)n(C)c1=O (centres undefined) | 31.4
Cc1nc(C2CCCN(C(=O)c3ccoc3)C2)no1 (centres undefined) | 11.6
Cc1cc(CNS(=O)(=O)CCCC#N)ccc1N(C)C | 33.1
CCOCCN1CCN(CCc2ccc3c(c2)CCO3)CC1 | 67.6
CCc1cccc(N2CCC(NC(=O)C3CCCO3)CC2)c1 (centres undefined) | 48.2
O=C(Cn1ccc(=O)cc1)N1C[C@@H]2CC[C@H]1CN(c1ncccn1)C2 | 15.3
Cc1cnc(N2CCC3(CC(=O)N(Cc4csc(C)n4)C3)C2)nc1 (centres undefined) | 54.7
c1csc(CN2CCCn3nnc(COCC4CC4)c3C2)n1 | 15.8
Clc1ccccc1Cn1cc(CNC2CCc3ncnn3C2)cn1 (centres undefined) | -12.1
CCN(CC)S(=O)(=O)N(Cc1cccc(C)c1)Cc1ccccn1 | 9.63
Cc1nn(C)c(N(C)C)c1CNC1CCc2cc(F)ccc21 (centres undefined) | 27.4
Cc1nc(-c2cnn(C)c2)nc2c1CN(C(=O)c1cccnc1)CC2 | -4.99
Fc1ccc(CN2CCC3(CCCN(c4nncs4)C3)C2)cc1 (centres undefined) | -11.6
CCC1CN(CCCNS(C)(=O)=O)c2ccccc2O1 (centres undefined) | 50.1

Compound | INHIBITION [%]
CCc1nnc2n1CCN(C(=O)CCOc1cc(C)ccc1C)C2 | -3.19
COCC(=O)N1CCCC1c1ccc(C(=O)NCc2ccccc2Cl)s1 (centres undefined) | -9.66
Cc1ccc(CN2CCN(Cc3nccn3C)[C@H]3CS(=O)(=O)C[C@H]32)o1 | 24.9
COc1cccc(CNc2cc(N3CCCC3CO)ncn2)n1 (centres undefined) | -14.6
COc1cc(F)ccc1C(C(=O)O)N(C)Cc1ccon1 (centres undefined) | -66.4
CC(C)Cc1cc(NC(=O)c2ccccc2)n(C)n1 | 10
CCOCC1CN(Cc2cnn(C)c2)Cc2c1cnn2CC (centres undefined) | 53.2
O=C(CC1CN(Cc2ccccc2)CCO1)NCCN1CCOCC1 (centres undefined) | 56.5
CC(Cc1ccco1)NC(=O)Nc1cccnc1 (centres undefined) | -10.1
CC(=O)N1N=C(c2cccs2)OC1C(=O)NCc1ccc(C)o1 (centres undefined) | 53
CSCCC(Nc1nc(C)cc(C)n1)C(=O)NCC1CCOCC1 (centres undefined) | 25.2
Cc1ccoc1C(=O)N1C[C@@H](N2CCN(C)CC2)[C@H]2OCCC[C@H]21 | -26.5
Cc1ccc2c(n1)N(CCn1cccn1)CCN(C(=O)NC(C)C)C2 | -32
O=C(Cn1cc(Cl)cn1)N1CCCC(c2cc3ccccc3cn2)C1 (centres undefined) | 24.4
Cc1cc(C(=O)N2CCCN(Cc3nccn3C(C)C)CC2)no1 | -6.35
CCC1=N[C@@]2(CC[C@@H]3CN(Cc4ccc(F)cc4)C[C@@H]32)C(=O)N1C | 62
CCc1noc(Cn2c(=O)c3c(C(F)(F)F)cc(C)nc3n2C)n1 | -7.93
Fc1ccc(CN2CCC(c3nccnc3-n3ccnc3)CC2)cc1 | 37
O=C(CO)N1CCC(c2ccnc(Nc3cc(C(F)(F)F)ccn3)n2)C1 (centres undefined) | 20.2
COc1cc(C(=O)NS(=O)(=O)c2cncc(Br)c2)cc(OC)c1C | -4.68
O=C(c1cnccn1)N1CCC2(CCN(Cc3ccsc3)CC2)CC1 | 16.4
